# From PubChem
# TDP1 inh: blocks human tyrosyl-DNA phosphodiesterase 1; recombinant TDP1, AlphaScreen DNA substrate cleavage; Potency, µM (top dose mostly 130 µM), for the others: at the top dose activity change, negative = inhibition, usual class: inhibitors; 0.28% of 350,000 active; also: nearly all actives have a fitted effect of over 40% in size
# Target sequence (Q9NUW8 whole entry, looked up): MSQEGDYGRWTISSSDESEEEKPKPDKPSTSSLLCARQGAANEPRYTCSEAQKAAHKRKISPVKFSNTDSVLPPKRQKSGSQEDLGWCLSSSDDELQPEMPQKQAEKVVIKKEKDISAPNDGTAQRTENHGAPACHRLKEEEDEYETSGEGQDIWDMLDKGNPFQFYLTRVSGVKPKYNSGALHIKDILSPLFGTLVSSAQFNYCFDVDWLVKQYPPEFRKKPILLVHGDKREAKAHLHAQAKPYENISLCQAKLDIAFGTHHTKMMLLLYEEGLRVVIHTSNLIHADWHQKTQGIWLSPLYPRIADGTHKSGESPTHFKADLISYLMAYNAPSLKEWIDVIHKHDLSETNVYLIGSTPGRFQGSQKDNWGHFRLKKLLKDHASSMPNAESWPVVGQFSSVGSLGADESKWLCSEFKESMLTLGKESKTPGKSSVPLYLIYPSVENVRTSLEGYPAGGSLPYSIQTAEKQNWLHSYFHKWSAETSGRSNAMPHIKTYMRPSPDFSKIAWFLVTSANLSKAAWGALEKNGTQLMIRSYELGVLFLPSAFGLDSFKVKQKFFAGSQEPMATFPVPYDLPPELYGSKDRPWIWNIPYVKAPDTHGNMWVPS
#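 Signal: AlphaScreen proximity between streptavidin donor and anti-FITC acceptor beads on intact substrate. Reaction: Tdp1 1 nM, substrate 15 nM final, 5 min RT after 15 min compound preincubation.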
# DT40 TDP1 no CPT: qHTS for Inhibitors of human tyrosyl-DNA phosphodiesterase 1 (TDP1): qHTS in cells in absence of CPT | DT40 Tdp1-/- hTDP1 cells, no CPT, ATP luminescence, 48 h | Potency, µM (doses to about 46.2 µM), without a hit: at the highest dose activity change, negative = growth inhibition, actives largely listed as inhibitors | 15% of 420,000 active | AID 686978, 2013; also: nearly all actives have a fitted effect of over 55% in size
#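 Readout: luminescence from CellTiter-Glo after 30 min in the dark at RT. Cells: DT40 Tdp1-/- with stable hTDP1, 400/well. Exposure: compounds alone, ≥48 hr, 37 °C.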
# TDP1 cell CPT: growth inhibition of DT40 Tdp1-/-;hTDP1 cells with camptothecin (screen for TDP1 inhibitors); 12% of 420,000 active; Potency, µM (series often up to 46.2 µM), for inactives: top-dose activity change, negative = growth inhibition, most hits filed as inhibitors; chicken DT40 Tdp1-/-;hTDP1 cells + 20 nM CPT, ATP luminescence, 48 h; also: nearly all actives have a fitted effect of over 55% in size
#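 Chicken DT40 Tdp1-/- cells complemented with human TDP1, 400 cells/well, exposed to compounds plus 20 nM camptothecin for at least 48 h at 37 C; viability read as ATP content by CellTiter-Glo luminescence.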
# Gal4-VP16 FLuc: Gal4-VP16 reporter inhibition counter-screen; AID 2546; 3.5% of 310,000 active; Drosophila S2 Gal4-VP16 UAS-luciferase, luminescence, 20 h; Potency, µM (doses to about 53.6 µM), inactives show at the top dose activity, negative = inhibition, actives largely listed as inhibitors;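 also: Gal4-VP16 expression switched on by copper sulfate through the metallothionein promoter; nearly all actives have a fitted effect of over 50% in size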
# RORg inh: inhibitors of mouse ROR gamma transcriptional activity; P51450; Drosophila S2 Gal4-RORgamma UAS-luciferase reporter, 20 h; Potency, µM (doses to about 53.6 µM), for inactives: at the highest dose activity change, negative = inhibition, most hits filed as inhibitors; 5.4% of 310,000 active; also: nearly all actives have a fitted effect of over 60% in size
#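 A Gal4/UAS one-hybrid system in insect cells: metallothionein-promoter Gal4–ROR gamma fusion plus Photinus luciferase reporter. Copper sulfate 700 uM final, 20 hr ambient incubation, luminescent detection after 10 min with reagent.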
# * hit, by the source's call; ? = inconclusive; / = not tested or not shown; [ ] = another dose, or the depositor's remark. Sampled rows, rich in hits. Any-hit rate of the full collection: about 19%. Calls follow the shape of the dose curve; as a rule, active = well fitted curve in the direction sought with a large enough effect; inconclusive = small, poorly fitted or top-dose-only effect, or another doubt; inactive = no such curve, though single readings can be large; an effect the other way counts as inactive or inconclusive. % is scaled to controls: 0 for no effect and ±100 for the full control effect; potency is read from the fitted curve at half-maximal effect.
SMILES,TDP1 inh,DT40 TDP1 no CPT,TDP1 cell CPT,Gal4-VP16 FLuc,RORg inh
CC(C)NC(=S)N/N=C/c1cccs1,5%,0.82µM*,0.92µM*,1.1µM*,0.79µM*
COc1ccc(C(=O)NCC(=O)Nc2cccc(S(=O)(=O)NCc3ccco3)c2)cc1OC,6%,9%,1%,-6%,6%
CCc1ccc(NC(=O)C2CCCN(S(=O)(=O)c3ccc4c(c3)CC(C)N4C(C)=O)C2)cc1 (stereo not drawn),/,26µM*,16µM*,-11%,-30%
Cn1c(=O)c2c(nc(N3CCOCC3)n2Cc2c(F)cccc2Cl)n(C)c1=O,5%,23µM*,21µM*,2%,1%
O=C(CNC(=O)c1ccc(Br)o1)NCC1COc2ccccc2O1 (stereo not drawn),-1%,2%,-20%,/,/
CCCCc1ccc(NC(=S)NCc2cccc(OC)c2)cc1,5%,?,?,0%[10 µM],3.5µM*
OCCCNc1ncnc2oc(-c3ccccc3)c(-c3ccccc3)c12,/,16µM*,?,-5%,-12%
O=C(Nc1ccccc1)O[C@@H]1C[C@H]2CCCC(=O)N3CC[C@@H](C1)[C@@H]23,/,-12%,?,/,/
N#CC(C#N)=Cc1cnc(N2CCN(c3ccccc3)CC2)s1,/,-4%,4%,-10%,9%
COc1ccc(/C=C2/SC(=O)N(CCC(=O)Nc3ccc(C)cc3)C2=O)cc1OC,4%,/,/,-21%,-26%
CC(=O)Nc1cccc(C(=O)/C=C/c2ccco2)c1,-12%,?,?,?,?
CC(=O)Nc1ccc(S(=O)(=O)Oc2ccc(/C=N/NC(=O)c3ccc(Cl)cc3)cc2)cc1,4%,16µM*,21µM*,?,-8%
CCCn1nc(NC(C)=O)c2cc3cccc(C)c3nc21,/,?,?,4%,-9%
Fc1cccc(-c2cc3nc4c(c(NCc5ccco5)n3n2)CCCC4)c1,7%,-19%,?,0%,-34%
NC1=NC[C@@H](Cc2ccc(O)cc2)N1CCCCC1CCCCC1,1%,3.7µM*,5.2µM*,-6%,-24%
O=C(N/N=C/c1ccc(F)cc1)c1cc(-c2ccc3c(c2)OCO3)n[nH]1,/,23µM*,15%,-10%,17%
O=C(CCC(=O)N1CCSc2ccccc21)Nc1ccc(F)cc1,/,-14%,-8%,3%,-36%
CC(C)(C)n1nnnc1C(c1cccs1)N(Cc1ccccc1)Cc1cccnc1 (stereo not drawn),2%,26µM*,21µM*,-4%,8%
CC(C)CC(=O)NC(=S)Nc1ccc(NC(=O)c2cccs2)cc1,-1%,-16%,-19%,6%,?
O=C(Nc1ccc(OC(F)F)c(Cl)c1)Nc1ccc2c(c1)OCO2,-1%,16µM*,?,9%,7%
O=c1c2cn[nH]c2nc(SCc2cc(=O)n3cc(Br)ccc3n2)n1-c1ccc(Br)cc1,5%,?,?,-9%,?
O=C(Nc1ncn[nH]1)c1c(Cl)ccc(Cl)c1Cl,8%,0%,-20%,-6%[0.365 µM],-24%
O=C(c1ccc(=O)oc1)N1CCOCC1,/,-7%,?,2%,-7%
COc1ccc(OC)c(-n2c(SCC(=O)N3CCc4ccccc43)nc3c(c2=O)SCC3)c1,3%,?,?,5%,47%
S=C(NCc1ccncc1)Nc1ccc(Cl)cc1Cl,0%,-18%,?,-19%,8%
SMILES,TDP1 inh,DT40 TDP1 no CPT,TDP1 cell CPT,Gal4-VP16 FLuc,RORg inh
CCOC(=O)C1CCN(C(=O)CN2C(=O)c3ccccc3S2(=O)=O)CC1,-7%,-8%,-12%,/,/
CCCCN(C)CCNC(=O)C1CCN(c2nc3ccc(CC)cc3s2)CC1,-3%,23µM*,21µM*,/,/
CSc1ncc(CN2CCc3c([nH]c4ccccc34)C2C(C)(C)C)cn1 (stereo not drawn),4%,23µM*,?,2%,?
COc1ccc(C(=O)OC(C)C(=O)NC2CCCc3ccccc32)cc1OC (stereo not drawn),0%,-16%,-30%,/,/
COCCCNC(=O)Cn1cnc2c(NCc3ccccc3)ncnc21,1%[56.1 µM],2%,5%,/,/
N=c1n(N)c2ccccc2n1CC(=O)c1ccc(Br)cc1,/,21µM*,23µM*,1%,0%[1.91 µM]
CCc1ccc(NC(=O)Cn2cnc3sc(C)c(S(=O)(=O)N4CCN(c5ccccc5OC)CC4)c3c2=O)cc1,6%,16µM*,?,/,/
CCN(CC)c1ccc(S(=O)(=O)N2CCOCC2)cc1NC(=O)C1CC1,-1%[56.1 µM],-13%,-3%,/,/
O=C(N/N=C/c1c(Cl)cccc1Cl)C(=O)NC1CC1,8%,0%,-14%,-11%,10%
Cc1ccc(C)c(N2CCN(C(=O)COc3cc(=O)n(C)c4ccccc34)CC2)c1,6%,?,15µM*,-5%,37%
Cc1cc2ccccn2c1C(C[N+](=O)[O-])c1ccc(N(C)C)cc1 (stereo not drawn),10%,?,16µM*,?,?
O=C(NC(C(=O)c1ccccc1)N1CCCCC1)c1ccccc1 (stereo not drawn),3%,-20%,-2%,18%,13%
CN(C)C(=O)c1ccc2c(c1[N+](=O)[O-])C(=O)c1ccccc1C2=O,0%,5.8µM*,2.9µM*,3.5µM*,2.2µM*
CCC(C(=O)Nc1ccccc1C(=O)OC)n1c(C)c2cnn(-c3ccccc3)c(=O)c2c1C (stereo not drawn),8%,?,26µM*,/,/
Cc1ccc(S(=O)(=O)c2c(C)cc(C)nc2Oc2cccc(C)c2C)cc1,4%,18µM*,?,9%,?
COC(=O)N1CCCC(c2cc(C(=O)Nc3ccccc3Cl)no2)C1 (stereo not drawn),/,1%,9%,/,/
CCOC(=O)C1=C(C)NC2=C(C(=O)C(C(=O)OCC)C(c3ccco3)C2)C1c1ccccn1 (stereo not drawn),5%,?,-28%,1%,1%
COc1ccc(NC(=O)CN2C(=O)CSc3ccc(S(=O)(=O)N(C)C)cc32)cc1Cl,5%,?,23µM*,/,/
CC1=C(/C=C/C(C)=C/C=C/C(C)=C\CO)C(C)(C)CCC1,9%,?,18µM*,/,/
Cc1ccc(S(=O)(=O)N2[C@@H](c3ccc(C(C)(C)C)cc3)C(C(=O)O)=CC[C@H]2c2ccc(Cl)cc2)cc1,-17%,?,23µM*,/,/
Cc1cccc(N2CCN(C(=O)c3ccc(S(=O)(=O)N(C)c4ccccc4)cc3)CC2)c1C,-3%,4.6µM*,5.8µM*,/,/
CCN1C(=O)C(CC(=O)NCCc2ccccc2)N(NC(=O)c2ccc(Br)cc2)C1=S (stereo not drawn),/,21µM*,?,/,/
COC(=O)C1=NOC2(C=C(Br)C(OC)=C(Br)C2=O)C1 (stereo not drawn),-5%[21 µM],/,/,2.5µM*,1.8µM*
Cc1ccc(CC2SC(=Nc3ccccc3)N(c3ccccc3)C2=O)cc1 (stereo not drawn),3%,-25%,-12%,-9%,?
